According to PubChem BioAssay AID492965 (The Scripps Research Institute Molecular Screening Center, 2010):
Screen size: about 1,100 compounds; about 100 (9.1%) were called active. The list is a sample of the results. Values without a mark were called inactive.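 The calls were made as follows: active = inhibition above a per-plate limit, the mean inhibition of that plate's test compounds plus 3 SD (cut at about 25% in these data); inactive = the rest.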

assay: ATP-evoked calcium inhibition in parental CHO, counter-screen for OX1R antagonist project, cell-based, fluorescence, CHO-K1, triplicate (AID 492965); conditions: parental CHO-K1, ATP-induced calcium, Fluo-8 fluorescence; at 5.6 µM; stronger effect = higher value;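 also: 0% = ATP challenge with DMSO and 100% = DMSO without ATP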

Compound	inhibition
CCOc1cc(/C=C(\C#N)c2nc(-c3cccs3)c(NC(C)=O)s2)ccc1O	14.1%
O=C(NC(Cc1c[nH]c2ccccc12)C(=O)N/N=C/c1ccc(Br)cc1)c1cccs1 (stereo not given)	3.66%
COc1cccc(/C=N/Nc2cc(C)nc(-c3ccccc3O)n2)c1O	-5.66%
O=C1C=C(c2ccc(Cl)cc2)C(=O)N1Nc1ccccc1	22.4%
O=C(N/N=C/c1c(Cl)[nH]c2ccccc12)c1sc2ccccc2c1Cl	10.8%
CC1CCCN(CC(O)COCc2ccccc2)C1 (stereo not given)	-5.68%
CCn1c(SCC(=O)c2ccc3ccccc3c2)nnc1-c1cccs1	-8.88%
CC(C)(C)NC(=O)CN(C(=O)c1csnn1)c1ccccc1-c1ccccc1	-0.67%
O=C(Cn1[nH]c(=O)c2ccccc2c1=O)Nc1cccc(-c2nnc3n2CCCCC3)c1	-5.39%
COc1cccc(/C=N/NC(=O)c2[nH]nc3c2CCc2ccccc2-3)c1O	-10.5%
O=C1c2ccccc2S(=O)(=O)N1CC(O)Cn1c2ccccc2c2ccccc21 (stereo not given)	4.28%
Cc1cc(C)cc(NC(=O)C2CCCN2S(=O)(=O)c2cccc3cccnc23)c1 (stereo not given)	-10.6%
Cn1c(N)c(C(=O)COC(=O)c2ccc3ccccc3c2)c(=O)n(C)c1=O	1.91%
CC(=O)Nc1cccc(OCC(=O)/C=C2\N(C)c3ccccc3C2(C)C)c1	6.99%
Cc1cccc(NC(=O)Nc2cccc(Oc3c(F)c(F)c(F)c(F)c3F)c2)c1	38.9% (active)
COc1ccc(N2CC(C(=O)NCCN3C(=O)S/C(=C\c4cccnc4)C3=O)CC2=O)c(OC)c1 (stereo not given)	-8.16%
N#C/C(=C1\CCCN1)c1nc(-c2ccccc2)cs1	3.08%
CCCCCCCC(=O)NC(Nc1ccccc1OC)C(Cl)(Cl)Cl (stereo not given)	-10.6%
CCOC(=O)N1CCN(C(=O)c2ccc(S(=O)(=O)Nc3cccc(C(F)(F)F)c3)cc2)CC1	9.17%
Cc1cc(C(=O)NC2CCCc3c2cnn3-c2cccc(C)c2C)c(C)o1 (stereo not given)	34% (active)
CC1(C)C2CC=C(/C=N/NC(=O)C3CC3)C1C2 (stereo not given)	-15%
Cc1cccc(NS(=O)(=O)c2cccc(C(=O)NNC(=O)c3ccccc3O)c2)c1	15.6%

Compound	inhibition
CCCCC(=O)NNC(=S)NC(=O)C(c1ccccc1)c1ccccc1	34.8% (active)
O=C(N/N=C/c1sc(N2CCCCC2)nc1-c1cccs1)c1cccnc1	-6.04%
Cc1ccccc1S(=O)(=O)N1[C@@H](c2cccc(Cl)c2)C(C(=O)O)=CC[C@H]1c1ccc(Cl)cc1	13.3%
NC(=O)C1=C[C@@H](c2ccc3c(c2)OCO3)C[C@@H](OCCCCO)O1	-5.99%
COc1ccc2[nH]cc(/C=C(/C#N)S(=O)(=O)c3ccccc3)c2c1	-11.6%
COC(=O)c1sccc1NC(=O)CSc1ccccc1NS(=O)(=O)c1cc(Cl)ccc1Cl	8.36%
O=C(Nc1cccc(NC(=O)N2CCN(c3ccccc3)CC2)c1)N1CCN(c2ccccc2)CC1	6.96%
Cc1ccc(NC(=O)COc2ccc(-n3ccnc3)cc2)cc1Cl	15.7%
N#C/C(=C/c1ccc(N2CCCCC2)o1)C(=O)NCCc1c[nH]c2ccccc12	31.6% (active)
CCOC(=O)N1CCN(c2cc(C)c([N+](=O)[O-])cc2F)CC1	13.3%
COc1cccc(C(=O)NC(=O)Nc2nc(C)cc(C(F)(F)F)n2)c1	-10.8%
CCC(=O)N(C)C(c1ccccc1Cl)c1nnnn1-c1c(C)cccc1C (stereo not given)	-6.17%
c1coc(CNc2ncnc3ccccc23)c1	26.1% (active)
Nc1nc(COC(=O)CCC(=O)c2ccc(Cl)cc2)nc(Nc2ccccc2)n1	-7.47%
CCCN(CC(=O)Nc1ccccc1OC)C(=O)CCC(=O)c1ccc(F)cc1	-5.67%
Cc1ccc2c(C)c(C(=O)N(C)CCC3CCCCO3)oc2c1C (stereo not given)	-10%
CC(Oc1ccc2ccccc2c1)C(=O)NNC(=S)NC(=O)c1ccco1 (stereo not given)	-8.71%
COc1ccccc1CNC(=O)C1CCCN(S(=O)(=O)c2cccc3cccnc23)C1 (stereo not given)	-8.22%
N#Cc1nc(-c2cccc3ccccc23)oc1N	-11.2%
O=C(OC1CCOC1=O)c1ccc(-c2nc3ccccc3s2)s1 (stereo not given)	10.7%
CCc1ccccc1OCC(=O)Nc1ccc(C)c(S(=O)(=O)N2CCCCCC2)c1	2.45%
Cc1cc(N2CCCC2=O)cc(C)c1S(N)(=O)=O	-0.33%

Compound	inhibition
S=c1[nH]nc(-c2cc(-c3ccccc3)n[nH]2)n1/N=C/c1c2ccccc2cc2ccccc12	-7.45%
C=CCn1c(SCC(=O)Nc2nc3ccccc3s2)nnc1-c1ccccc1O	-4.55%
O=C(Nc1cccc2cccnc12)c1cccc(N2C(=O)CCC2=O)c1	-5.5%
CN(c1ccccc1)S(=O)(=O)c1cccc(NC(=O)Cc2ccc(Cl)cc2)c1	6.81%
N/C(=N\OC(=O)Nc1ccc(Cl)c(Cl)c1)c1ncc(C(F)(F)F)cc1Cl	14.7%
C/C(N)=C(/C#N)C(=O)COC(=O)c1cc(-c2ccc(C)cc2)nc2ccccc12	-4.89%
Cc1ccc(S(=O)(=O)N2CCN(c3ncnc4ccccc34)CC2)cc1	50.8% (active)
S=C(NCc1ccc(Cl)cc1)NC12CC3CC(CC(C3)C1)C2	14%
CCOc1ccc(/C=C/C(=O)OCC(=O)c2ccccc2OC)cc1OC	-17.5%
CCOC(=O)c1c(-c2ccc(C)cc2C)csc1NC(=O)CSc1nnnn1C	-6.6%
CCOC(=O)c1cccc(NC(=O)CN(c2ccc(C)cc2)S(=O)(=O)c2c(C)noc2C)c1	-18.6%
CCCc1nc2c(c(=O)c3ccccc3n2C)c(=O)n1C1CCCCCC1	-3.88%
COCc1c(C(=O)OCC(=O)Nc2ccc(OC(F)F)cc2)oc2ccccc12	-3.09%
O=C(CCCN1CCc2[nH]c3ccc(F)cc3c2C1)c1ccc(F)cc1	26.8% (active)
Cc1cc(-c2ccc(C)c(S(=O)(=O)NC(C)Cc3ccco3)c2)on1 (stereo not given)	-8.08%
COc1ccc2sc(-c3ccc(N(C)C)cc3)c(C#CCO)c2c1	-6.95%
COc1ccc(/C=C/C(=O)c2ccc(NS(=O)(=O)c3ccc(C)cc3)cc2)cc1O	2.08%
COc1cc2ccccc2cc1C(=O)Nc1ccc(N2CCOCC2)cc1	-8.59%
COc1cc(CN2CC(C)CC(C)C2)cc([N+](=O)[O-])c1O (stereo not given)	22.2%
CCOc1ccc(CCNC(=O)C(CC)n2nc(C)n3c(cc4sccc43)c2=O)cc1OCC (stereo not given)	-2.6%
N#CC(=C1SC=CS1)c1nc(-c2ccccc2)cs1	-3.94%
